Several values for one entry are separate records, joined by “and”; a condition that tells them apart may be missing. Identical values can stand only once. The panel holds about 83,000 compounds, 20% with a hit somewhere; the sample as a whole holds those more often.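 Note: values are percent growth. 100 is the growth of untreated cells, values between 100 and 0 indicate rising inhibition; between -100 and 0 indicates cell death.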 A number with no mark means an inactive call. Activity calls are given as the source filed them. The calls were made as follows: active = growth percent below 10; inactive = the rest.

Results on 37 compounds are retold here after PubChem BioAssay (NCI).

The assay relates to MDA-MB-468 breast. Briefly: NCI-60 one-dose screen, 48 h (100 = growth as untreated, 0 = no growth, -100 = all killed). The conditions noted are these: 10 µM unless noted.
With `Cc1nn(-c2ccccc2)c(Cl)c1/C=N\N=c1/sc2ccccc2n1C`, the growth was 113%.

`COc1cc(CNS(=O)(=O)c2ccc(C)cc2)ccc1OCc1cn(-c2ccc(Br)cc2)nn1`: the growth is 95.5%.

`CC(=O)n1cc([C@H]2CC[C@H](c3cn(C(C)=O)c4ccccc34)c3c2[nH]c2ccccc32)c2ccccc21`: the growth is 92.9%.

For `CCN1CCN(CC(=O)Nc2nc3ccc(NCc4ccc(Cl)cc4)cc3s2)CC1`, the growth is 47.8%.

Turning to `O=[N+]([O-])c1ccc2c(c1)Cc1ccccc1-2`, the growth is 84.1%.

Regarding `CONC1=Nc2cc(NC(N)=NCc3ccccc3)c(N(C)C3CCCCC3)cc2OC1`, the growth was -23.4% (active).

Consider `COc1cc(NC(=O)Nc2cnc(Nc3ccc(N4CCOCC4)cc3)nc2Oc2ccc(F)cc2)cc(OC)c1`, for which the growth is 95.5%.

As to `CC(=O)c1ccc(Nc2nc(SCC(C)C)nc(-c3ccc(F)cc3)c2C#N)cc1`, the growth was 118%.

`COCCn1cc(-c2csc(-c3cn(C)c4ccc(Br)cc34)n2)c2cccnc21`: the growth was 54.8%.

Regarding `O=C(CCc1nnc2sc(COc3ccccc3)nn12)c1nc2ncccc2[nH]1`, the growth is 100%.

As for `Nc1nc(N)c2c(n1)NC(c1sc(Cl)nc1Cl)CC(c1ccccc1)=N2` (configuration not stated), the growth was -2.14% (active).

For the compound `COc1ccc(C2CC(c3cccc(Nc4ccnc5cc(Cl)ccc45)c3)=NN2c2ccccc2)cc1` (configuration not stated), the growth was 63.3%.

With `S=C(Cc1ccccc1)N1CCN(c2ccccc2Cl)CC1`, the growth is 101%.

Consider `CC(C)(C)c1ccc(Cn2cc(CSc3nc4ccccc4s3)nn2)cc1`, for which the growth was 93.6%.

Turning to `CN(C)c1ccc(C(=C2C=CC(=[N+](C)C)C=C2)c2ccccc2Cl)cc1`, the growth is -57.8% (active) and -84.2% (active).

Consider `COc1ccc2ncccc2c1Cc1c(OC)ccc2ncccc12`, for which the growth is 8.37% (active).

Take `CC(=O)OC1CC2CCC1(C)C2(C)C` (configuration not stated): the growth is 103%.

Consider `CCCN1CC(c2ccc(OC)c(OC)c2)=C(c2cn(C(=O)OCC)c3ccccc23)C1=O`, for which the growth is 6.47% (active).

For the compound `O=C(CCCSc1nc(-c2ccc(Cl)cc2)cc(-c2ccc(Cl)cc2)n1)NO`, the growth was -49.5% (active).

As for `c1ccc(-c2nn(-c3ccccc3)[n+](-c3cccc4ccccc34)n2)cc1`, the growth was -20.4% (active).

Consider `COC(=O)CCCNC(=O)C(=O)c1c(O)c(O)c(C(C)C)c2cc(C)c(-c3c(C)cc4c(C(C)C)c(O)c(O)c(C(=O)C(=O)NCCCC(=O)OC)c4c3O)c(O)c12`, for which the growth was -1.3% (active).

`O=c1n(CC2CO2)c(=O)n(CC2CO2)c(=O)n1CC1CO1` (configuration not stated): the growth is 56.7%.

For the compound `O=C(CCc1nnc2sc(/C=C\c3ccccc3)nn12)c1nc2ccccc2[nH]1`, the growth was 76.7%.

Take `NS(=O)(=O)c1ccc(C(=O)N/N=C(\CS(=O)(=O)c2ccccc2)c2cc3cc(Br)ccc3o2)cc1`: the growth was 78.9%.

Regarding `CC1(C)CC[C@]2(c3nnc(-c4ccncc4)o3)CC[C@H]3C(=CC[C@H]4[C@@]3(C)CC[C@H]3C(C)(C)C(=O)CC[C@]43C)[C@@H]2C1`, the growth was 62.2%.

Take `COc1ccc(C2=C/C(=C\c3ccccc3O)C(=O)N2Cc2ccccc2)cc1`: the growth was 53.7%.

With `Cc1c(Cl)cccc1C(=O)Nc1nc2c(s1)CN(C(=O)c1ccc(C(F)(F)F)cc1)CC2`, the growth was 17.7%.

Turning to `Cc1ccc(NC(=O)Nc2ccc(Nc3ncnc4sc5c(c34)CCOC5)cc2)cc1Cl`, the growth was 102%.

On to `Cc1nc(N2CCOCC2)sc1S(N)(=O)=O`, for which the growth was 97%.

On to `CCCCCCCC12Cc3ccccc3C1=Nc1c(c3ccccc3n1C)C2=O` (configuration not stated), for which the growth is 97.3%.

Regarding `CC[C@]12C=CCN3CC[C@@]4(c5ccc(OC)cc5N(C)[C@H]4[C@@](O)(C(=O)OC)[C@@H]1OC(=O)CCN1CCc4ccccc4C1)[C@@H]32`, the growth was 69.7%.

For the compound `C=C1CCC2C3(C)COC(c4cccc(Cl)c4)OC3CCC2(C)C1/C=C/C1=CCOC1=O` (configuration not stated), the growth was 43.6%.

`OC(c1cc(-c2cccc(Cl)c2)nc2ccccc12)C1CCCCN1` (configuration not stated): the growth is -77.5% (active).

Turning to `CCCCCCCCCCCCCCCCCCOc1ccccc1CC(=O)NCC[N+]1(C)CCOCC1`, the growth is 13.7%.

Turning to `CCOC(=O)/C(O)=C(\C=N\C(=S)Nc1ccc(Cl)c(Cl)c1)C(=O)OCC`, the growth is 102%.

Take `COc1cc(C(=O)NNC(=O)c2ccccc2C(=O)O)cc(OC)c1OC`: the growth was 48.6%.

`O=[N+]([O-])c1c(O)c(Cl)cc(Cl)c1Cl`: the growth is 91.2%.
